In PubChem BioAssay:
For some assays here: Entries with a potency or affinity are not part of this list. Calls of active or inactive are those of the source. No rule for the calls is given here.

Biological target: Plasmodium falciparum protein kinase 6 (PK6, PF3D7_1337100) (UniProt Q8IDW1)
Assay: PfPK6 kinase inhibitors, biochemical, TCAMS library (AID 1159586)
Settings: recombinant PfPK6, Kinase-Glo ATP depletion luminescence

Sequence of Plasmodium falciparum protein kinase 6 (PK6, PF3D7_1337100) (Q8IDW1 1-305): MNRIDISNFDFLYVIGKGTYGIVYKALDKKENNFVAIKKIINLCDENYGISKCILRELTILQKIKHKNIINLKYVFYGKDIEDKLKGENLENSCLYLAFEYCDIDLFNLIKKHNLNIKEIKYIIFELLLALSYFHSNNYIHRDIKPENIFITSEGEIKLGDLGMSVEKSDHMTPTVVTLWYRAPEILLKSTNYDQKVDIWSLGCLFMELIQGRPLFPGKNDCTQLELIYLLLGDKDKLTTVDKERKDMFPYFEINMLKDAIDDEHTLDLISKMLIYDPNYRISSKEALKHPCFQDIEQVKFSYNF

outcome, inactive:
c1cc(CN2CCCCC2)cc(-c2csc(-c3nc4ccccc4[nH]3)c2)c1
CC(=NNC(=S)NCCc1ccccc1)c1ccccn1
CN1CCCC(CN2CCN(Cc3cccc(-c4ccc(-c5nc6ccccc6[nH]5)s4)c3)CC2)C1 (stereo not given)
CN1CCN(c2ccc3nc(-c4ccc5nc(-c6ccc(O)cc6)[nH]c5c4)[nH]c3c2)CC1
CCOc1ccc2c(NN=Cc3ccccc3OC)cc(C)nc2c1
CO/C(=C\C=C\c1cc2cc(Cl)c(Cl)cc2[nH]1)C(=O)Nc1ccc(NCCN(C)C)nc1
CCN(CC)CCN(Cc1ccc(-c2ccc(C(F)(F)F)cc2)cc1)C(=O)Cn1c(CCc2cc(F)ccc2F)nc(=O)c2ccccc21
Nc1ncc(-c2ccccc2)cc1-c1cccc2ncccc12
Cc1nc(-c2cccc(Nc3nccc(NCC(O)c4cccc(F)c4)n3)c2)cs1 (stereo not given)
Cc1cnc(Nc2ccccc2)nc1NCCC(=O)Nc1ccccc1
Cc1cccc2[nH]c(-c3cccc(-c4cccc(NC(=O)C(C)CN5CCN(C)CC5)c4)c3)nc12 (stereo not given)
O=C(Nc1ccc(NC2=NCCN2)cc1)c1ccc(C(=O)Nc2ccc(NC3=NCCN3)cc2)cc1
Cc1onc(-c2ccccc2)c1-c1nc(NCc2ccccc2Cl)no1
O=C(NCc1ccccc1)c1nn(CCCN2CCC(N3CCCC3)CC2)cc1-c1ccc(Cl)c(Cl)c1
O=C(Cc1cccc(Cl)c1)N1CCc2cc3nccc(N4CCN5CCC[C@H]5C4)c3cc21
Cn1cncc1C(=O)Nc1cccc(-c2ccc(-c3nc4ccccc4[nH]3)cc2)c1
CNS(=O)(=O)Cc1ccc(Nc2nccc(Nc3cccc4c3cnn4C(=O)Nc3ccccc3)n2)cc1
Cc1nc(N)nc(N)c1-c1ccc(Br)c([N+](=O)[O-])c1
O=C(Nc1ccc(Cl)cc1)c1ccc(CN2CCCN(CC3CCCCC3)CC2)cc1
CCNc1cc(C(=O)N[C@@H](Cc2ccccc2)[C@H](O)CN[C@H](C)C(C)(C)C)cc(N2CCCCS2(=O)=O)c1
CC(=O)Nc1cccc(-c2cnc(N)c3cc(-c4ccc5c(c4)OCO5)ccc23)c1
CCCCCCCN1CC[C@@H](CCCc2ccnc3ccc(OCCC4CCNCC4)cc23)[C@@H](CC)C1
CC1(C)N=C(N)N=C(N)N1OCCSCc1cc(Cl)sc1Cl
Cc1cc(N[C@@H](CC(C)C)C(=O)Nc2ccccc2)nc(NCCc2ccccc2)n1
CN1CCN(CCCN(Cc2csc(-c3ccc(CNCc4ccccc4)cc3)n2)C(=O)c2cc(F)cc(F)c2)CC1
COCCN1CCC(CNCC(C)(C)c2nc(-c3ccc(Cl)c(O)c3)c(-c3ccncc3)[nH]2)CC1
O=C(NC1CCN(CCC(NC(=O)c2ccccc2)c2ccc(Cl)c(Cl)c2)CC1)c1ccc(Cl)cc1 (stereo not given)
O=C(NCc1cccs1)[C@H](Cc1ccccc1)Nc1ccnc(NCC2CCCCC2)n1
c1cc(Nc2nc(-c3ccc(-c4csc(Nc5ccncc5)n4)cc3)cs2)ccn1
C=CCN(c1ccc(OC)cc1)S(=O)(=O)c1ccc(Cl)c(C(=O)Nc2cccc(C#N)c2)c1
Cn1cncc1C(=O)Nc1cccc(-c2ccc(-c3nc4ccccc4[nH]3)s2)c1
c1ccc2c(CNc3nc(NCC4CCCCC4)nc4nc[nH]c34)cccc2c1
CCC1N=C(N)N=C(N)N1OCc1cccc2ccccc12 (stereo not given)
CC(C)c1ccc(CN2CCCCC(NC(=O)c3cc(-c4cccc(F)c4)cs3)C2)cc1 (stereo not given)
COc1cc(C2CCN(CCCCNC(=O)c3ccc(NC(=O)c4ccc(Cl)c(Cl)c4)cc3)CC2)ccc1OC(C)C
CN(C)CC(=O)NCC(NCCCNc1cc(=O)c2ccccc2[nH]1)c1cc(Br)cc(Br)c1 (stereo not given)
COc1cc(Cc2cnc(N)nc2N)ccc1OCC(=O)Nc1ccc(C)cc1
CCOc1c(CNCCCNc2cc(=O)c3ccccc3[nH]2)cc(I)cc1OC
COC(=O)Nc1cc(C(F)(F)F)ccc1N1CCCC(NS(=O)(=O)c2ccc(C(C)(C)C)cc2)C1 (stereo not given)
CCCCCCCN1CC[C@@H](CCC(O)c2ccnc3ccc(OC)cc23)[C@@H](CC)C1 (stereo not given in full)

Biological target: Protein kinase 7 (PK7), Plasmodium falciparum 3D7 (PF3D7_0213400) (UniProt Q7YTF7)
Sequence (Q7YTF7 1-343): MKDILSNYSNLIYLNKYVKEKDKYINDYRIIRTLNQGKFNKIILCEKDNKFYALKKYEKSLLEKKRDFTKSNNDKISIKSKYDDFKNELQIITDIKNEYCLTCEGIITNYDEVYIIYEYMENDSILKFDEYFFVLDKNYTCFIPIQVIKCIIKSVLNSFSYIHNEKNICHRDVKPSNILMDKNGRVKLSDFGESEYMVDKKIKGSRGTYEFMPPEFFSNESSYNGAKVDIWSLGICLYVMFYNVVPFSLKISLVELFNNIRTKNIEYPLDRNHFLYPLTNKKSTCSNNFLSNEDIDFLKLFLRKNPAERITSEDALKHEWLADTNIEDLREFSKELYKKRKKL
Assay: inhibition of Plasmodium PK7 catalytic activity – biochemical, TCAMS antimalarial set, Kinase-Glo luminescence (AID 1159587)
Settings: recombinant PfPK7, Kinase-Glo ATP depletion luminescence

outcome, inactive:
c1cc(CN2CCCCC2)cc(-c2csc(-c3nc4ccccc4[nH]3)c2)c1
CC(=NNC(=S)NCCc1ccccc1)c1ccccn1
CN1CCCC(CN2CCN(Cc3cccc(-c4ccc(-c5nc6ccccc6[nH]5)s4)c3)CC2)C1 (stereo not given)
CN1CCN(c2ccc3nc(-c4ccc5nc(-c6ccc(O)cc6)[nH]c5c4)[nH]c3c2)CC1
CCOc1ccc2c(NN=Cc3ccccc3OC)cc(C)nc2c1
CO/C(=C\C=C\c1cc2cc(Cl)c(Cl)cc2[nH]1)C(=O)Nc1ccc(NCCN(C)C)nc1
CCN(CC)CCN(Cc1ccc(-c2ccc(C(F)(F)F)cc2)cc1)C(=O)Cn1c(CCc2cc(F)ccc2F)nc(=O)c2ccccc21
Nc1ncc(-c2ccccc2)cc1-c1cccc2ncccc12
Cc1nc(-c2cccc(Nc3nccc(NCC(O)c4cccc(F)c4)n3)c2)cs1 (stereo not given)
Cc1cnc(Nc2ccccc2)nc1NCCC(=O)Nc1ccccc1
Cc1cccc2[nH]c(-c3cccc(-c4cccc(NC(=O)C(C)CN5CCN(C)CC5)c4)c3)nc12 (stereo not given)
O=C(Nc1ccc(NC2=NCCN2)cc1)c1ccc(C(=O)Nc2ccc(NC3=NCCN3)cc2)cc1
Cc1onc(-c2ccccc2)c1-c1nc(NCc2ccccc2Cl)no1
O=C(NCc1ccccc1)c1nn(CCCN2CCC(N3CCCC3)CC2)cc1-c1ccc(Cl)c(Cl)c1
O=C(Cc1cccc(Cl)c1)N1CCc2cc3nccc(N4CCN5CCC[C@H]5C4)c3cc21
Cn1cncc1C(=O)Nc1cccc(-c2ccc(-c3nc4ccccc4[nH]3)cc2)c1
CNS(=O)(=O)Cc1ccc(Nc2nccc(Nc3cccc4c3cnn4C(=O)Nc3ccccc3)n2)cc1
Cc1nc(N)nc(N)c1-c1ccc(Br)c([N+](=O)[O-])c1
O=C(Nc1ccc(Cl)cc1)c1ccc(CN2CCCN(CC3CCCCC3)CC2)cc1
CCNc1cc(C(=O)N[C@@H](Cc2ccccc2)[C@H](O)CN[C@H](C)C(C)(C)C)cc(N2CCCCS2(=O)=O)c1
CC(=O)Nc1cccc(-c2cnc(N)c3cc(-c4ccc5c(c4)OCO5)ccc23)c1
CCCCCCCN1CC[C@@H](CCCc2ccnc3ccc(OCCC4CCNCC4)cc23)[C@@H](CC)C1
CC1(C)N=C(N)N=C(N)N1OCCSCc1cc(Cl)sc1Cl
Cc1cc(N[C@@H](CC(C)C)C(=O)Nc2ccccc2)nc(NCCc2ccccc2)n1
CN1CCN(CCCN(Cc2csc(-c3ccc(CNCc4ccccc4)cc3)n2)C(=O)c2cc(F)cc(F)c2)CC1
COCCN1CCC(CNCC(C)(C)c2nc(-c3ccc(Cl)c(O)c3)c(-c3ccncc3)[nH]2)CC1
O=C(NC1CCN(CCC(NC(=O)c2ccccc2)c2ccc(Cl)c(Cl)c2)CC1)c1ccc(Cl)cc1 (stereo not given)
O=C(NCc1cccs1)[C@H](Cc1ccccc1)Nc1ccnc(NCC2CCCCC2)n1
c1cc(Nc2nc(-c3ccc(-c4csc(Nc5ccncc5)n4)cc3)cs2)ccn1
C=CCN(c1ccc(OC)cc1)S(=O)(=O)c1ccc(Cl)c(C(=O)Nc2cccc(C#N)c2)c1
Cn1cncc1C(=O)Nc1cccc(-c2ccc(-c3nc4ccccc4[nH]3)s2)c1
c1ccc2c(CNc3nc(NCC4CCCCC4)nc4nc[nH]c34)cccc2c1
CCC1N=C(N)N=C(N)N1OCc1cccc2ccccc12 (stereo not given)
CC(C)c1ccc(CN2CCCCC(NC(=O)c3cc(-c4cccc(F)c4)cs3)C2)cc1 (stereo not given)
COc1cc(C2CCN(CCCCNC(=O)c3ccc(NC(=O)c4ccc(Cl)c(Cl)c4)cc3)CC2)ccc1OC(C)C
CN(C)CC(=O)NCC(NCCCNc1cc(=O)c2ccccc2[nH]1)c1cc(Br)cc(Br)c1 (stereo not given)
COc1cc(Cc2cnc(N)nc2N)ccc1OCC(=O)Nc1ccc(C)cc1
CCOc1c(CNCCCNc2cc(=O)c3ccccc3[nH]2)cc(I)cc1OC
COC(=O)Nc1cc(C(F)(F)F)ccc1N1CCCC(NS(=O)(=O)c2ccc(C(C)(C)C)cc2)C1 (stereo not given)
CCCCCCCN1CC[C@@H](CCC(O)c2ccnc3ccc(OC)cc23)[C@@H](CC)C1 (stereo not given in full)
